Whole data set: some 35,000 sequences, median “fluorescence intensity (a.u.)” near 10,000, cut for the highest 2% near 52,000. Many of the other results were omitted from the sample, so the highest values are more common in it than they were.

The experiment addresses T1, OsWOX13 (Oryza sativa, UniProt Q5QMM3 1-267).
T1 sequence: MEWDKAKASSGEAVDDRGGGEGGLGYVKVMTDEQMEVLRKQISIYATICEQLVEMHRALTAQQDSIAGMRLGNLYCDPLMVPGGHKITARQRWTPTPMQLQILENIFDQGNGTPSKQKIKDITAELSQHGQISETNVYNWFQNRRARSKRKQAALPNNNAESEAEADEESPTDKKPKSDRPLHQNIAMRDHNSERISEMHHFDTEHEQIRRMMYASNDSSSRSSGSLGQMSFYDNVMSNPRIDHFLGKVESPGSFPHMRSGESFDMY
Kind of experiment: protein-binding microarray (RPBM); PBS, 2% BSA, 51.3 ng/ul salmon testes DNA, 50 uM zinc acetate, 200 nM TF, 25 C, 1 h; high values mean tight binding. Conditions: protein: recombinant; tags: N-terminal polyhistidine and DsRed monomer fusion (pET32a); label: CyDye5-dUTP incorporated in the synthesized complementary strand; 3' TTTTT single-stranded linker to array surface; dsDNA, one strand shown. The procedure, abridged:
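For the binding signal, per-feature fluorescence intensity was read in arbitrary units on an Axon 4000B scanner. Before scanning, a 2% BSA-blocked custom Agilent array made double-stranded with Cy5-dUTP was washed after 1 h at 25 °C with 200 nM protein and 50 µM zinc acetate. The proteins were Ni–NTA-purified transcription factors with N-terminal polyhistidine and DsRed fusions, expressed in E. coli BL21-CodonPlus.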
For the sequence “CCCTTGTTTCTGTTTTGATTGCAACCTAAGAGACTCTTGACGGAGTCACCTAGTGCAG”, the binding signal is 6270 fluorescence intensity (a.u.).
With “CACCATGATTGATTGCTCCATGCACACACATTGAGACACGCGGAGTCACCTAGTGCAG”, the binding signal is 59700 fluorescence intensity (a.u.).
The value for “CACTGCAAATTAGATCTATATATAGTGAAACATTGTGAGACGGAGTCACCTAGTGCAG” was 6780 fluorescence intensity (a.u.).
“ATTGGCTAGATTGGAAGCAAGAGAAGCTGCAGCGAAGGCACGGAGTCACCTAGTGCAG”: the binding signal is 7860 fluorescence intensity (a.u.).
Then “TAATGCTTAATTAATCTCAATATAATCGCGTGCTTTGTTTCGGAGTCACCTAGTGCAG”, with 7810 fluorescence intensity (a.u.).
As to “TATAGTGCAGATTTTGAAATTGATGAGTGCACGTTTGGGCCGGAGTCACCTAGTGCAG”, the binding signal was 6560 fluorescence intensity (a.u.).
On to “ATTATCCATTCAATCAAAACAAGCAGGACTACTAGAAAGCCGGAGTCACCTAGTGCAG”, for which the binding signal is 8940 fluorescence intensity (a.u.).
For the sequence “AGCTCTGATTGAATTAGCTAATTATGGTTGCACGTCTAAGCGGAGTCACCTAGTGCAG”, the binding signal is 59600 fluorescence intensity (a.u.).
With “AATAACTGATGACTGTGAATGATTGATACGATGTAGTAGGCGGAGTCACCTAGTGCAG”, the binding signal is 65300 fluorescence intensity (a.u.).
As for “GTAGAGTAATTAAGTATATCCTTTTGTTCTAGTACATCGGCGGAGTCACCTAGTGCAG”, the binding signal was 4870 fluorescence intensity (a.u.).
With “TAAATTGTACATGATATATGTCAAGTGTCAACGTCTGATTCGGAGTCACCTAGTGCAG”, the binding signal was 5030 fluorescence intensity (a.u.).
As for “ATATGATTATGTGATAATGTTTGAGAGTACAAACAAATGACGGAGTCACCTAGTGCAG”, the binding signal is 19000 fluorescence intensity (a.u.).
Turning to “TTATTAGATGATGATTATTTTGAGAAGGTTTCTTAGGATGCGGAGTCACCTAGTGCAG”, the binding signal is 12900 fluorescence intensity (a.u.).
With “TTAATTATTGTGAGTAATAGATTAACGACACACGTGTTGACGGAGTCACCTAGTGCAG”, the binding signal was 23300 fluorescence intensity (a.u.).
The value for “CGACTGATTGGTTGGGGTCATGGTTGGAACAAAATTTCCTCGGAGTCACCTAGTGCAG” was 52800 fluorescence intensity (a.u.).
For the sequence “ATAATTTTGAAATTATTAACATGATATAAATGAGATAGAGCGGAGTCACCTAGTGCAG”, the binding signal is 16200 fluorescence intensity (a.u.).
Then “ATTACTATGATTACTATAATGTACCCTCAAAGCGTGTAGACGGAGTCACCTAGTGCAG”, with 7510 fluorescence intensity (a.u.); and “AGTGATAAATTTGAGTGATTACTATATGACACCGTTGTGTCGGAGTCACCTAGTGCAG”, with 55700 fluorescence intensity (a.u.).
In the case of “TTATTTATCAGTCTGATTTTATATAATGTAATATTATGCACGGAGTCACCTAGTGCAG”, the binding signal is 3150 fluorescence intensity (a.u.).
As for “AAGAAGAATCTATCTATCTATCTATCTATCAATCTCTATACGGAGTCACCTAGTGCAG”, the binding signal is 3320 fluorescence intensity (a.u.).
Consider “ATACTTGATTTAAAATGAAAACATAGACAAATGTATGGTACGGAGTCACCTAGTGCAG”, for which the binding signal is 23800 fluorescence intensity (a.u.).
Take “GATAGATAGATAGATACATACACACAAACATAAGTAGCTACGGAGTCACCTAGTGCAG”: the binding signal was 19100 fluorescence intensity (a.u.).
Consider “CCTAATTAGTCCATGATTAGTCATAAGTACTACAATAACCCGGAGTCACCTAGTGCAG”, for which the binding signal was 33900 fluorescence intensity (a.u.).
With “ATTAATTATGTCATAAACTGTTGTTGATTTGTGCCAGTTTCGGAGTCACCTAGTGCAG”, the binding signal is 39500 fluorescence intensity (a.u.).
For “ATTTAACTGTATAAACAATTAATAACAAGAATTGTGTATACGGAGTCACCTAGTGCAG”, the binding signal was 16100 fluorescence intensity (a.u.).
The value for “GCAGATTAGTTGTGGCAAACATTCTCTTGTGTGCAGCACTCGGAGTCACCTAGTGCAG” was 3650 fluorescence intensity (a.u.).
The value for “TCTAAATTGTATTTCTATATGGACTCTAGTCTCCTCTTCACGGAGTCACCTAGTGCAG” was 14000 fluorescence intensity (a.u.).
Then “CTTCTGATAACAACTGATTAGAAACTATGTTAATTTGATGCGGAGTCACCTAGTGCAG”, with 31100 fluorescence intensity (a.u.); and “AGTTATTGATAACATAAGCCTTAAAAGTTCGCCCTAACCTCGGAGTCACCTAGTGCAG”, with 4600 fluorescence intensity (a.u.); and “GCTAATTGCAATTTTGGCCGTCCATAAAGAGCTTGCGGCCCGGAGTCACCTAGTGCAG”, with 52900 fluorescence intensity (a.u.).
“AGTAATTTAAACACGAAAACATTTCTTATTGACAAGAATACGGAGTCACCTAGTGCAG”: the binding signal was 4230 fluorescence intensity (a.u.).
Then “TTGATTGCGAATGATTGGAGCTGGTTGCTGTTGCTAGATCCGGAGTCACCTAGTGCAG”, with 57800 fluorescence intensity (a.u.).
Then “CTCCGGTTTAATTTTAATTGATGTTTTGGACAATGGCACGCGGAGTCACCTAGTGCAG”, with 44900 fluorescence intensity (a.u.); and “TCCTGATTGTTCACAATTGTGCTAGTTCAAACAAGGCAAACGGAGTCACCTAGTGCAG”, with 24800 fluorescence intensity (a.u.).

These data come from article PMC7819943, “Rice protein-binding microarrays: a tool to detect cis-acting elements near promoter regions in rice”.
